Data reported in the supplement of paper PMC12067093, “Discovery and optimisation of a covalent ligand for TRIM25 and its application to targeted protein ubiquitination” (Chemical Science, 2025).
The full data set covers some 21,000 targets. This sample favours those with the largest changes.

Target: WDR43_Q15061_158_HIVEWNVQTCK (UniProt Q15061)
Assay: probe-labelled cysteine peptide fold change vs DMSO (competition) (log2 fold change); higher = less target engagement (more negative = stronger competition)
Settings: THP-1, incubation time: 4 h
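Also: competitive profiling in live THP-1 cells: cysteine peptides tagged with an iodoacetamide desthiobiotin (IA-DTB) probe, intensity after compound treatment relative to DMSO-treated cells.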

Sequence of WDR43_Q15061_158_HIVEWNVQTCK (Q15061 whole entry, looked up): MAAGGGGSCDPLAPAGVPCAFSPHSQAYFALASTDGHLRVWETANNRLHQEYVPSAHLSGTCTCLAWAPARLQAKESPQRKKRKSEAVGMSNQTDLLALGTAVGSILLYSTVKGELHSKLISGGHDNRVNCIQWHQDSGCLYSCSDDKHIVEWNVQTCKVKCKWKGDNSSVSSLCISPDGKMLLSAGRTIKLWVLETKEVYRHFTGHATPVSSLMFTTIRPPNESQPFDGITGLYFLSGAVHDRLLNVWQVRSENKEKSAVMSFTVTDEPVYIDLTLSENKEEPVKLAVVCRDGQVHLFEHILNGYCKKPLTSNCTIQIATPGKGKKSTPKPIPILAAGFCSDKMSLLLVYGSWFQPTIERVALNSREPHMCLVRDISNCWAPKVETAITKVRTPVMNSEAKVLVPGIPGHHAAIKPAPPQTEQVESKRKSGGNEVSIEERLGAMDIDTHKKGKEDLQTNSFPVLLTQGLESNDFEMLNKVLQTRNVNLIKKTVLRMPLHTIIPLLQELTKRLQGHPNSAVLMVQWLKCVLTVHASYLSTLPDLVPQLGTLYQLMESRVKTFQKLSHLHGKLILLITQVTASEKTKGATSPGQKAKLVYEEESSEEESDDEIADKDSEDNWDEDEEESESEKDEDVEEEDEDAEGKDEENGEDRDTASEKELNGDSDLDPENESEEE

For Cc1cc(C(=O)N2CCCN(C(=O)CCl)CC2)ccc1-c1ccccc1 [compound 10], which “probe-labelled cysteine peptide fold change” value (10 µM) is on record?
Its value is -0.0124.

What about the “probe-labelled cysteine peptide fold change” value (50 µM) of the same molecule?
Its value is -0.0233.
